# From ChEMBL document CHEMBL4513146, “CO-ADD screening of Karazin Kharkiv National University (Ukraine) compounds”
# Measured potencies and affinities stand elsewhere.
# Assays:
# Staphylococcus aureus = conditions: Concentration 32 ug.mL-1;; ASSAY_TEST Inhibition of Bacterial Growth; detection method Absorption (OD600); MEDIA CAMHB; plate type 384well; NBS; CORNING #3640; time 18 hr
# Escherichia coli = conditions: Concentration 32 ug.mL-1;; ASSAY_TEST Inhibition of Bacterial Growth; detection method Absorption (OD600); MEDIA CAMHB; plate type 384well; NBS; CORNING #3640; time 18 hr
Structure (SMILES),Inhibition (Staphylococcus aureus) [%],Inhibition (Escherichia coli) [%]
COc1cccc(NC(=O)Cn2nc3c(Oc4ccccc4)nccn3c2=O)c1,0.03,-5.32
Cc1cc(C)c(NC(=O)Cn2nc3ccc(SC4CCCCC4)nn3c2=O)c(C)c1,7.62,-6.45
CCCCOc1ccc(-c2cc3c4nnc(SCC(=O)Nc5cccc(C(C)=O)c5)n4ccn3n2)cc1,1.68,1.11
Cc1c(Cl)cccc1-n1ccn2c(SCC(=O)c3c[nH]c4ccccc34)nnc2c1=O,-2.75,-4.84
CCOc1ccc(-n2ccn3c(SCC(=O)Nc4ccc(CC)cc4)nnc3c2=O)cc1,18.59,-0.7
